Shown are actives, neighbours in structure and some others; about 18% of the full set was active somewhere.
Gal4-VP16 FLuc = VP16 counterscreen qHTS for inhibitors of ROR gamma transcriptional activity. AID 2546, 2010. Drosophila S2 Gal4-VP16 UAS-luciferase, luminescence, 20 h. hit rate 3.5% among 310,000. Potency, µM (titrated, usually from 53.6 µM), for inactives: top-dose activity, negative = inhibition, hits mostly inhibitors;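 note: Gal4-VP16 expression switched on by copper sulfate through the metallothionein promoter; potency is the fitted concentration of half-maximal effect; nearly all actives have a fitted effect of over 50% in size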
IL1B secr inh = qHTS for Inhibitors of Inflammasome Signaling: IL-1-beta AlphaLISA Primary Screen; THP-1 LPS/ATP IL-1B secretion, AlphaLISA, 16 h; stronger effect = lower value; activity change, % at 57.5 µM; hit rate 4.7% among 360,000; AID 743279, 2014; in the data active = activity change below about -50%; inconclusive = mostly about -30% to -49%
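Secreted IL-1B measured by AlphaLISA bead assay after 16 h compound exposure of THP-1 cells; compounds (final up to 57.5 uM) added 1 h before LPS (250 ng/mL) and ATP (1.25 mM) stimulation; lower signal means less secretion.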
DT40 TDP1 no CPT = qHTS for Inhibitors of human tyrosyl-DNA phosphodiesterase 1 (TDP1): qHTS in cells in absence of CPT | hit rate 15% among 420,000 | DT40 Tdp1-/- hTDP1 cells, no CPT, ATP luminescence, 48 h | Potency, µM (highest dose often 46.2 µM), inactives show at the top dose activity change, negative = growth inhibition, most hits filed as inhibitors | AID 686978, 2013; note: potency is the fitted concentration of half-maximal effect; nearly all actives have a fitted effect of over 55% in size
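Growth kinetics read by CellTiter-Glo luminescence after ≥48 hr at 37 °C. Cells: DT40 Tdp1-/- stably carrying human TDP1, 400 per well, compound exposure in the absence of CPT (DMSO vehicle).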
LDHA inh = qHTS assay for inhibitors of human lactate dehydrogenase. L-lactate dehydrogenase A chain (Homo sapiens), P00338. purified LDHA, NADH/diaphorase-resazurin fluorescence; stronger effect = lower value. activity change, % (values are at about 110 or 230 µM). hit rate 0.15% among 480,000. AID 1347041, 2019; in the data active = activity change below about -30%; inconclusive = mostly about -25% to -30%;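 note: plate controls were DMSO wells for no effect and wells without enzyme for full effect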
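Human LDH5 at 2 nM final in Tris HCl pH 7.4 with 0.06 mM NADH and 0.2 mM pyruvate, reacted 5 minutes at room temperature. Remaining NADH coupled via diaphorase/resazurin; resorufin fluorescence read at 0 and 20 minutes, normalized to enzyme-free and DMSO wells.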
RORgamma inh = qHTS for inhibitors of ROR gamma transcriptional activity; Drosophila S2 Gal4-RORgamma UAS-luciferase reporter, 20 h; Potency, µM (titrated, usually from 53.6 µM), without a hit: at the top dose activity change, negative = inhibition, actives largely listed as inhibitors; hit rate 5.4% among 310,000; AID 2551, 2010; note: potency is the fitted concentration of half-maximal effect; nearly all actives have a fitted effect of over 60% in size
Target sequence (P51450 whole entry, looked up, the tested form may be a part): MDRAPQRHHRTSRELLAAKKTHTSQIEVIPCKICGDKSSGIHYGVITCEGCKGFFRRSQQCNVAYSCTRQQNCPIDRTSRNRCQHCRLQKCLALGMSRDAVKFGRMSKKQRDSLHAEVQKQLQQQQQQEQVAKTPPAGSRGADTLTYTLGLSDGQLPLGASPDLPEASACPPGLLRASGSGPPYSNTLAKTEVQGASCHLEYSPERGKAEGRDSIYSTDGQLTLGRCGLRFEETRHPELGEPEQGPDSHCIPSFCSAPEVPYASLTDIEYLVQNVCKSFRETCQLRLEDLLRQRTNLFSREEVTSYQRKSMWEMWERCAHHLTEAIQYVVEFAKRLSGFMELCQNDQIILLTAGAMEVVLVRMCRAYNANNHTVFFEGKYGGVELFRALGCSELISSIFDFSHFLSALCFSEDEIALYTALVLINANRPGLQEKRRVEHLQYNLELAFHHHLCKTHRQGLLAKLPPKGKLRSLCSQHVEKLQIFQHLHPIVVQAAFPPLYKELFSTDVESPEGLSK
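Using a luciferase readout, inhibitors were identified by reduced reporter activity in Drosophila cells coexpressing a copper-inducible Gal4–ROR gamma fusion and UAS-driven Photinus luciferase, incubated 20 hr after 700 uM copper sulfate.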
TDP1 cell CPT = qHTS for Inhibitors of human tyrosyl-DNA phosphodiesterase 1 (TDP1): qHTS in cells in presence of CPT; Potency, µM (titrated, usually from 46.2 µM), for inactives: top-dose activity change, negative = growth inhibition, most hits filed as inhibitors; hit rate 12% among 420,000; chicken DT40 Tdp1-/-;hTDP1 cells + 20 nM CPT, ATP luminescence, 48 h; note: potency is the fitted concentration of half-maximal effect; nearly all actives have a fitted effect of over 55% in size
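Cell growth measured by CellTiter-Glo luminescence after a minimum 48 h, 37 C compound exposure with 20 nM CPT in Tdp1-knockout DT40 cells stably expressing hTDP1, seeded 400/well; qHTS titration format.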
Numbers without * were called inactive; ? = inconclusive; / = not tested or not shown; [ ] = remark or other dose. Unless noted, calls come from the whole dose curve; as a rule, active = well fitted curve in the direction sought with a large enough effect; inconclusive = small, poorly fitted or top-dose-only effect, or another doubt; inactive = no such curve, though single readings can be large; an effect the other way counts as inactive or inconclusive. Unless noted, % is set by controls: 0 for no effect and ±100 for the full control effect.

SMILES	Gal4-VP16 FLuc	IL1B secr inh	DT40 TDP1 no CPT	LDHA inh	RORgamma inh	TDP1 cell CPT
CCC(=O)Nc1nc(C)c(-c2csc(Nc3cccc(O)c3)n2)s1	-30%	-75*	3.7µM*	3	?	6.5µM*
Cc1nc2ccc(C(=O)NCC(C)C)cc2nc1C	/	/	/	-3	/	/
Cc1c(Cl)cccc1NC(=S)/C(=C(\[O-])c1ccc(Cl)s1)[n+]1ccccc1	5.6µM*	-70*	-23%	-2	?	-22%
COc1ccc(C)cc1NC(=O)COC(=O)c1ccc(OCc2ccc(Cl)cc2Cl)c(OC)c1	5%	0	16µM*	-8	5%	18µM*
CCC1CCCCN1Cc1ccc(OC)c(C)c1C (stereo not drawn)	4%	9	-2%	-1	11µM*	-16%
CC(C)(C)CN1CCN(Cc2cc3ccccc3[nH]2)CC1CCO (stereo not drawn)	-3%	-13	-26%	2	3%	-22%
COc1cc2c(c(OC)c1OC)-c1ccc(N(C)CC(OC)OC)c(=O)cc1[C@@H](NC(C)=O)CC2	0%	74	0.65µM*	3	-16%	1.3µM*
CN(C)c1cc[n+](CC(=O)N2c3ccccc3Sc3ccccc32)cc1	-10%	?	2.9µM*	-6	21%	2.1µM*
CC1CCc2c(sc(/N=C/c3ccc(C(C)(C)C)cc3)c2C#N)C1 (stereo not drawn)	/	/	/	4	/	/
O=C(c1cccc(Cl)c1Cl)N(Cc1ccco1)Cc1cccs1	/	/	11µM*	0	/	?
CCc1nnc(NC(=O)CSc2nc(-c3ccccc3)cc(-c3ccc(OC)cc3)c2C#N)s1	0%	7	21µM*	-7	-5%[10 µM]	23µM*
O=C(COc1ccc(Cl)cc1)Nc1ccc2oc(-c3ccccc3)nc2c1	/	/	/	-5	/	/
CC(C1CC1)N(C)Cc1nnc(-c2ccc(Br)o2)o1 (stereo not drawn)	/	/	/	-20	/	/
O=C1C=C(NCCO)C(=O)c2cnccc21	6.3µM*	/	/	/	3.5µM*	/
Cc1ccc(-c2csc(N3CCN(c4cc5c(cc4Cl)nc(C(C)N)n5CCCO)CC3)n2)cc1 (stereo not drawn)	11%	29	-16%	-6	0%	12%
O=C(c1ccco1)c1nnn(Cc2ccccc2)c1-c1ccccc1	18%	-3	21µM*	-1	11%	?
COc1ccc(S(=O)(=O)N2CCN(c3ccccc3OC)CC2)cc1	0%	-15	?	1	4%	?
Cc1cccc(C(=O)Nc2sc3c(c2C(=O)NCc2ccccc2)CCC3)c1	/	/	/	2	/	/
CCOC(=O)c1c(NC(=O)Cc2ccccc2)sc2c1CC(C)(C)NC2(C)C	-2%	-28	?	-13	-26%	?
O=C(/C=C/c1ccc(NC(=O)c2ccccc2-c2ccccc2C(=O)O)cc1)c1ccccc1	?	-62*	?	-18	11µM*	-19%
Cc1cc(C=Nc2ccc(/C=C/c3ccnc4ccccc34)cc2)ccc1N(C)C	/	/	18µM*	1	/	16µM*
CCOc1ccc(S(=O)(=O)NCCC(=O)N2CCN(c3ncccn3)CC2)cc1	/	0	?	-6	/	-1%
COc1ccccc1CNC(=O)c1cc2ccc3ccc(C)[nH]c3c2n1	/	/	16µM*	2	/	18µM*
COc1ccc(S(=O)(=O)c2cc3ccccc3oc2=O)cc1	/	/	/	-4	/	/
CCOCCCNC(=S)NCc1cccc(COCc2ccccc2)c1	/	/	/	3	/	/
SMILES	Gal4-VP16 FLuc	IL1B secr inh	DT40 TDP1 no CPT	LDHA inh	RORgamma inh	TDP1 cell CPT
Cc1ccc(C(=O)N/N=C/c2ccncc2)s1	/	/	/	-7	/	/
O=C(c1coc(=O)c(Br)c1)N1CCCc2ccccc21	?	22	2.6µM*	16	1%[10 µM]	1.8µM*
COC(=O)C1=C(C)N(CC2CC2)C(=NCc2cc(OC)c(OC)c(OC)c2)N[C@H]1c1ccccc1	0%	-1	23µM*	1	-3%	?
Cc1cc(-c2ccc(NS(=O)(=O)c3ccccc3)c(C)c2)ccc1NS(=O)(=O)c1ccccc1	/	15	12µM*	-11	/	13µM*
COc1cc(/C=C/c2nc(C#N)c(N3CCC(C)CC3)o2)cc(OC)c1OC	/	/	7.3µM*	1	/	10µM*
Cc1c(Cl)cccc1N/C(SCC(=O)N1CCCCCC1)=C(/C#N)c1nc2ccccc2s1	-23%	-94*	12µM*	-14	8.9µM*	12µM*
CNC1C2CC3CC(C2)CC1C3 (stereo not drawn)	/	/	/	6	/	/
O=C(CSc1nnc(CN2CCCC2)n1-c1ccccc1)c1ccc2c(c1)OCO2	/	-27	16µM*	-2	/	?
CCCCn1c(N2CCN(Cc3ccccc3F)CC2)nc2c1c(=O)[nH]c(=O)n2C	/	/	/	-3	/	/
NC(Cc1ccc(C(F)(F)F)cc1)c1csc(Nc2nccc(C(F)(F)F)n2)n1 (stereo not drawn)	/	-29	?	0	/	?
CCOc1ccc(NC(=O)c2ccc(F)c(S(=O)(=O)N3CCCC3)c2)cc1	/	48	12µM*	-8	/	9.2µM*
COc1ccccc1NC(=S)Nc1cccc2cnccc12	-6%	12	23µM*	8	?	26µM*
O=C1C=C(Nc2ccc(Cl)cc2)CC(c2ccccc2)C1 (stereo not drawn)	0%	8	12µM*	-4	?	21µM*
COc1ccc(CN(C)C(=O)CNC(=O)c2ccc3ccccc3c2)c(OC)c1	-7%	-17	?	2	1%	-25%
CSc1ccc(/C=C/c2nc(-c3ccc(F)cc3)cs2)cc1	/	/	/	0	/	/
NC1=NN=C(N2N=C(c3ccccc3)CC2(O)C(F)(F)F)n2ncnc2C1 (stereo not drawn)	?	-3	4%	0	13µM*	?
O=C(Nc1nc(-c2cc3ccccc3oc2=O)cs1)c1ccccc1Cl	/	/	/	9	/	/
Nc1ncc(S(=O)(=O)Nc2ccccc2)cn1	/	/	/	5	/	/

Compound activity from PubChem BioAssay.
